We go through 15 compounds from PubChem BioAssay AID720489 (Milwaukee Institute for Drug Discovery, 2013).

This assay can be described thus: Cy5-DNA-NS3h complex fluorescence interference, confirmation, artefact control for HCV NS3 helicase inhibitor project, biochemical, ChemBridge library (AID 720489). Conditions: Cy5-dT15 DNA/NS3h fluorescence interference counterscreen; at 100 µM.

The other results are listed elsewhere or left out. A number with no mark means an inactive call. Active and inactive are the calls of the source.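 The calls were made as follows: active = fluorescence interference ratio at or below 0.8 quencher or at or above a set limitenhancer; inactive = the rest.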

Turning to `O=C(NC(=S)Nc1ccc(-c2nc3cc(Cl)ccc3o2)cc1)c1ccco1`, the fluorescence interference ratio is 1.01.
Turning to `COc1ccc(N2C(=O)C=CC2=O)c([N+](=O)[O-])c1`, the fluorescence interference ratio is 0.746 (active).
As to `COc1ccc(C(=O)Oc2ccc3oc(=O)cc(C)c3c2)cc1OC`, the fluorescence interference ratio was 0.772 (active).
The same measure for `CC(C)(C)N1C(=O)NC(=O)C(=Cc2cccs2)C1=O`: 0.788 (active); for `N#Cc1c(N)nc2sc(C(=O)Nc3ccccc3)c(N)c2c1-c1ccco1`: 0.783 (active).
Take `CCN(CC)c1ccc(NC(=O)/C(=C\c2ccccc2)NC(C)=O)cc1`: the fluorescence interference ratio is 1.09.
The same measure for `C=CCN1C(=O)/C(=C\c2cc(OC)c(O)c([N+](=O)[O-])c2)C(=O)NC1=S`: 0.746 (active); for `COc1cc(C=C2C(=O)NC(=O)NC2=O)ccc1OCCOc1ccc([N+](=O)[O-])cc1`: 0.667 (active); for `CCN(CC)c1ccc(C=C2C(=O)N(C)C(=O)N(C)C2=O)c(O)c1`: 1.
Take `Cc1ccc(C(=O)C[n+]2cc(-c3ccccc3)n3c2CCCCC3)cc1`: the fluorescence interference ratio was 1.02.
As to `O=C1NC(=O)C(=Cc2cc([N+](=O)[O-])cc(Br)c2O)C(=O)N1`, the fluorescence interference ratio is 0.747 (active).
For the compound `COc1cc(/C(O)=C(\C#N)c2nc3ccccc3n2C)cc(OC)c1OC`, the fluorescence interference ratio was 0.722 (active).
In the case of `O=c1c2c(nc3cc(-c4cccc(F)c4)[nH]n13)CCS2`, the fluorescence interference ratio was 0.718 (active).
Turning to `CCOc1ccc(C=C2C(=O)NC(=O)NC2=O)cc1Cl`, the fluorescence interference ratio is 0.902.
Turning to `Cc1ccc(C(=O)NCCNc2ccc([N+](=O)[O-])cc2)cc1`, the fluorescence interference ratio was 0.955.
